In PubChem BioAssay (NCATS) one finds Potency and outcome data, which are given here for 24 compounds.

Experiment [1] is described as follows: NS1 protein of Zika virus - qHTS assay to identify small molecule inhibitors in human HEK 293 cells (AID 1347053). Further: nearly all actives have a fitted effect of over 55% in size. Further: potency means the concentration at half of the fitted maximal effect. Conditions: HEK293 ZIKV MR766 infection, NS1 TR-FRET, 24 h; series mostly up to 46.1 µM. The essentials:
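HEK 293 cells pretreated with compound for 1 h, then infected with ZIKV MR766 (MOI 0.5) for 24 h at 37 C. NS1 detected by TR-FRET with two anti-NS1 antibodies; normalized to uninfected (0%) and infected (100%) wells.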
Background: qHTS replaces the single test concentration by a dilution series.

The nature of experiment [2]: qHTS of pediatric cancer cell lines to identify multiple opportunities for drug repurposing: Primary screen for TC32 cells (AID 1347089). Further: nearly all actives have a fitted effect of over 60% in size. Further: potency means the concentration at half of the fitted maximal effect. The settings on record: TC32 Ewing sarcoma viability, CellTiter-Glo luminescence, 48 h; series mostly up to 45.8 µM. In a few lines:
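In the primary qHTS, MIPE compounds were tested at 11 concentrations (0.78 nM to 46 µM) and NPC compounds at 8 (0.59 nM to 46 µM) on TC32 cells for 48 h. CellTiter-Glo luminescence gave viability.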

Experiment [3] is described as follows: qHTS of pediatric cancer cell lines to identify multiple opportunities for drug repurposing: Primary screen for DAOY cells (AID 1347090). Further: nearly all actives have a fitted effect of over 55% in size. Further: potency means the concentration at half of the fitted maximal effect. Conditions: DAOY medulloblastoma viability, CellTiter-Glo luminescence, 48 h; series mostly up to 46 µM. The essentials: (§1)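 Cell viability, CellTiter-Glo luminescence; 500-1,000 cells/well, 8- or 11-point titration, 48 h compound exposure at 37 degrees C, 5% CO2. Controls: DMSO neutral, bortezomib 2.3 µM final as positive.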

Experiment [4] is described as follows: qHTS of pediatric cancer cell lines to identify multiple opportunities for drug repurposing: Primary screen for SJ-GBM2 cells (AID 1347091). Further: potency means the concentration at half of the fitted maximal effect. The settings on record: SJ-GBM2 viability, CellTiter-Glo luminescence, 48 h; series mostly up to 46 µM. In a few lines: as §1
The nature of experiment [5]: qHTS of pediatric cancer cell lines to identify multiple opportunities for drug repurposing: Primary screen for A673 cells (AID 1347092). Further: nearly all actives have a fitted effect of over 45% in size. Further: potency means the concentration at half of the fitted maximal effect. Conditions: A673 Ewing sarcoma viability, CellTiter-Glo ATP luminescence, 48 h; series mostly up to 46 µM. The essentials:
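48 h compound exposure, A673, 500-1,000 cells/well, 37 degrees C/5% CO2. MIPE: 11-point, 0.78 nM-46 µM; NPC: 8-point, 0.59 nM-46 µM (final). Readout CellTiter-Glo luminescence after 15 min RT.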

Experiment [6] can be described thus: Natriuretic polypeptide receptor (hNpr1) antagonism - Pilot counterscreen GloSensor control cell line (AID 1347045; calls by dose curve). The settings on record: HEK293 cGMP GloSensor cells, SNP-stimulated luminescence, 20 min; series mostly up to 38.3 µM. In a few lines:
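This counterscreen uses HEK293 cells expressing the GIP/pGS-40F cGMP biosensor. Compound-treated cells are challenged with 50 uM sodium nitroprusside, and the luciferase signal is compared before and after stimulation.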
Background: A counterscreen serves to expose hits that act by an unwanted route or on another target.

The target of experiment [7] is Atrial natriuretic peptide receptor 1 (Homo sapiens) (UniProt P16066). The experiment is described as follows: Natriuretic polypeptide receptor (hNpr1) antagonism - Pilot screen (AID 1347049; calls by dose curve;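 further: agonist-evoked cGMP luminescence read 20 min after hNppA addition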). The settings on record: hNpr1 cells, antagonist mode cGMP read-out; series mostly up to 57.5 µM. The essentials:
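Readout is cGMP-driven firefly luciferase luminescence in HEK293 cells carrying hNpr1 and a PDE5-domain GloSensor, read before and 20 min after 0.1 nM hNppA stimulation. Cells had 2% substrate reagent for 2 h and test compound for 30 min.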

The target of experiment [8] is Atrial natriuretic peptide receptor 2 (Homo sapiens) (UniProt P20594). The experiment can be described thus: Natriuretic polypeptide receptor (hNpr2) antagonism - Pilot subtype selectivity assay (AID 1347050; calls by dose curve). The settings on record: NPR2-expressing cells, cGMP antagonist-mode read-out; series mostly up to 38.3 µM. In a few lines:
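Pilot selectivity screen against hNpr2: HEK293 cGMP-sensor cells are treated with LOPAC1280 compounds, then with hNppC peptide at 1 nM final. The cGMP-driven luminescence change over 20 min at room temperature is the read-out.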

Experiment [9] concerns the target Parathyroid hormone/parathyroid hormone-related peptide receptor (Homo sapiens) (UniProt Q03431). The experiment is described as follows: qHTS for PTHR1 Agonists: Optimization Screen against the NCGC LOPAC library (AID 1347079). Conditions: HEK293 GP2 PTHR1 GloSensor cAMP luminescence, 1 h; series mostly up to 57.1 µM. The essentials: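 Compounds were tested across a qHTS titration. PTHR1-expressing GP2 cells report cAMP rises via GloSensor luminescence after 1 hr compound exposure at 37C with IBMX present.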

A short description of experiment [10]: qHTS of pediatric cancer cell lines to identify multiple opportunities for drug repurposing: Primary screen for SK-N-MC cells (AID 1347093). Conditions: SK-N-MC viability, CellTiter-Glo luminescence, 48 h; series mostly up to 46 µM. In a few lines:
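Metabolically active cells were quantified by ATP-dependent luminescence (CellTiter-Glo, 15 min at room temperature) following 48 h treatment. Cells had been plated at 500-1,000 per well and settled for 5 h beforehand.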

Results filed as inconclusive are left out. Calls of active or inactive are those of the source. Unless noted, the call rests on the fitted dose curve; in most records, active means well fitted curve in the direction sought with a large enough effect; inconclusive means small, poorly fitted or top-dose-only effect, or another doubt; inactive means no such curve, though single readings can be large; an effect the other way counts as inactive or inconclusive.

Parathyroid hormone/parathyroid hormone-related peptide receptor (Homo sapiens), sequence (Q03431 whole entry, looked up): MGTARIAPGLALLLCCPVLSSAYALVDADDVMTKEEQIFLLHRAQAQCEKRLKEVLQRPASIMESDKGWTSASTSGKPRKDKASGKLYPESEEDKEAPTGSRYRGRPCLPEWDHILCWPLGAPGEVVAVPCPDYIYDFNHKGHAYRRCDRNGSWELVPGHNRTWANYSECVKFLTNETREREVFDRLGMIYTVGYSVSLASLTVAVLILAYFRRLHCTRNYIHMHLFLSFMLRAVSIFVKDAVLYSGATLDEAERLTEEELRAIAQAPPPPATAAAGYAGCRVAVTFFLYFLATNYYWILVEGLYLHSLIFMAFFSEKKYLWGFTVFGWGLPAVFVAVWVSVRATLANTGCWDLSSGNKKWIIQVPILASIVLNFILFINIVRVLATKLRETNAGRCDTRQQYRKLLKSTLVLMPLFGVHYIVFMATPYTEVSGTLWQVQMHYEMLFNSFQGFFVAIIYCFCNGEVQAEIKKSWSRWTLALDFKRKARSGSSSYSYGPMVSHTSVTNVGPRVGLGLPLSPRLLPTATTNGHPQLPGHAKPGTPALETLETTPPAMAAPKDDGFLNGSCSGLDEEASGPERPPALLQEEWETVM
Atrial natriuretic peptide receptor 1 (Homo sapiens), sequence (P16066 whole entry, looked up): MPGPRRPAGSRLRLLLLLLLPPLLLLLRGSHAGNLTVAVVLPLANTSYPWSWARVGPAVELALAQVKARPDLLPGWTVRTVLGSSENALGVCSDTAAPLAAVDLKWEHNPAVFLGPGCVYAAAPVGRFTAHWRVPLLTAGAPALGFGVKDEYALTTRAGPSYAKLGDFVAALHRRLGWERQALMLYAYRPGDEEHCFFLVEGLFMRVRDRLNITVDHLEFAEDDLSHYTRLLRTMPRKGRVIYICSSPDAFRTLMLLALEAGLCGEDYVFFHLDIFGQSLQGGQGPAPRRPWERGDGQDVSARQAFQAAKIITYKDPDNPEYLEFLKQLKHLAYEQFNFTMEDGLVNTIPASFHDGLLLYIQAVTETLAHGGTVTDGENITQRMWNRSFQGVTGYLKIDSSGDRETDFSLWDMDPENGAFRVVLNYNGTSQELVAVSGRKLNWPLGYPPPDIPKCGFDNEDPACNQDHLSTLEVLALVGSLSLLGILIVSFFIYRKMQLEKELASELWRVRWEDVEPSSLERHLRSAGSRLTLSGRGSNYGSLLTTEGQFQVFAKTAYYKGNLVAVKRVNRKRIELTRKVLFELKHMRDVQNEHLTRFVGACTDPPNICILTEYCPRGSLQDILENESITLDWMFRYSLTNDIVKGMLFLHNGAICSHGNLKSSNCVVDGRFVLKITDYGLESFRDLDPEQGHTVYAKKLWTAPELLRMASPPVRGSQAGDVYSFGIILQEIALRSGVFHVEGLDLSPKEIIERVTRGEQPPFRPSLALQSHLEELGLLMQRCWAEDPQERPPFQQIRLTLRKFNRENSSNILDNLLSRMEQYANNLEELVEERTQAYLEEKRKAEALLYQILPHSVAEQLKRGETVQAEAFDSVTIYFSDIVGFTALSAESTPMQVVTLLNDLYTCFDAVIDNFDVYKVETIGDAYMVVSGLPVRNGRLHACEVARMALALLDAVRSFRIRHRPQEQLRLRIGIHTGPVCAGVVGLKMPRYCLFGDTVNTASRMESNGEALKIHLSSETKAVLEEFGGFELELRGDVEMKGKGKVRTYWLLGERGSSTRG
Atrial natriuretic peptide receptor 2 (Homo sapiens), sequence (P20594 whole entry, looked up): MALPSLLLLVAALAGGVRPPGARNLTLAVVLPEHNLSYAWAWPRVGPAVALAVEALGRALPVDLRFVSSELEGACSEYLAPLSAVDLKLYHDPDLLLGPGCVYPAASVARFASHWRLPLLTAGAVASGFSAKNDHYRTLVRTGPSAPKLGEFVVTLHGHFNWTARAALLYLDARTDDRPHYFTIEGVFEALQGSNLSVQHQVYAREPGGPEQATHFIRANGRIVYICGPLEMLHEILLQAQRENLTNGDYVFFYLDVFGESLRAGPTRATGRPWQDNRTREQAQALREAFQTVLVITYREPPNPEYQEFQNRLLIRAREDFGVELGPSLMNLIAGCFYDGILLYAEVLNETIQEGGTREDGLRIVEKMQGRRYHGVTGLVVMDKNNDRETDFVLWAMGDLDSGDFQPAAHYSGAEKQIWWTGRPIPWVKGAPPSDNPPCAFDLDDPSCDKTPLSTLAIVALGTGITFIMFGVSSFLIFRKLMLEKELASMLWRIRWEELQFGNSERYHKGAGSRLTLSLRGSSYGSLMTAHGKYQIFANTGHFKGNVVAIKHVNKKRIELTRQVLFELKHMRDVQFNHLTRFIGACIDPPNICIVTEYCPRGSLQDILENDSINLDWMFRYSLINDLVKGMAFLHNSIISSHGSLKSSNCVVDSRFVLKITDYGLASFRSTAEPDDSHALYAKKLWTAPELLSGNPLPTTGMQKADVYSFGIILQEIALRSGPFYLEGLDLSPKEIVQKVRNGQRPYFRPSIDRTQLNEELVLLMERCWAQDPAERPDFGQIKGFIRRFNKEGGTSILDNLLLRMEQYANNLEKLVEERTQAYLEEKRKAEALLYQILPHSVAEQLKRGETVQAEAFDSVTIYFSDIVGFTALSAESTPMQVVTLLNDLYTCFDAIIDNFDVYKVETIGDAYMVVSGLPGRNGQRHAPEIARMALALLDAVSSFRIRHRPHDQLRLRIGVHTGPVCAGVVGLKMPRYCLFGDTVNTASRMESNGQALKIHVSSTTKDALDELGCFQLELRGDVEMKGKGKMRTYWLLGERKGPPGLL

For `C[C@@H]1CC[C@@]2(OC1)OC1CC3C4CC=C5CC(O)CCC5(C)C4CCC3(C)C1[C@@H]2C` (stereo partly specified), the Potency entry in experiment [1], in experiment [2], in [3] and in experiment [4] was “inactive” throughout.

`Cc1cn([C@@H]2O[C@H](CO)[C@@H](O)[C@H]2F)c(=O)[nH]c1=O`: the Potency result in experiment [1], in experiment [2], in [3], in experiment [4] and in experiment [5] was “inactive” in each case.

For the compound `O=c1[nH]c(=O)n([C@H]2C[C@@H](O)[C@@H](CO)O2)cc1C=CBr`, the compound was called inactive in [6], in experiment [7], in experiment [8] and in experiment [9]. Also, the Potency entry in experiment [1], in [2], in experiment [3], in experiment [4], in [5] and in [10] was “inactive” throughout.

As for `Cc1cnc(NC(=O)Nc2cc(Br)c(C)cc2OC[C@@H]2CNCCO2)cn1`, the Potency in experiment [1] is 6.62 µM (active).

Consider `Cc1noc(-c2ccc(CSCCC(=O)O)cc2)c1NC(=O)OC(C)c1ccccc1Cl` (stereo unspecified), for which the Potency result in [1], in experiment [2], in experiment [3] and in experiment [4] was “inactive” each time.

As for `COC1=C(OC)C(=O)C(CC=C(C)CCC=C(C)CCC=C(C)CCC=C(C)CCC=C(C)CCC=C(C)CCC=C(C)CCC=C(C)CCC=C(C)CCC=C(C)C)=C(C)C1=O`, the Potency entry in experiment [1], in experiment [2], in experiment [3] and in experiment [4] was “inactive” throughout.

Regarding `O=C(O)C[C@H](O)C[C@H](O)C=Cc1c(C2CC2)nc2ccccc2c1-c1ccc(F)cc1`, in experiment [1], the Potency result was “inactive”. The Potency in experiment [2] was 11.7 µM (active); in experiment [3], 1.18 µM (active); in [4], 11.8 µM (active); in [5], 3.72 µM (active).

For `C=C1C[C@@]2(O)O[C@@]3(C[C@H]2C(C)C)[C@H](C)CC[C@H]13`, the Potency entry in experiment [1], in [2], in experiment [3], in experiment [4] and in experiment [5] was “inactive” each time.

Take `C#C[C@]1(O)CC[C@@H]2[C@@H]3CCC4=CC(=O)CC[C@@H]4[C@H]3CC[C@@]21CC`: the Potency entry in experiment [1], in experiment [2], in [3], in experiment [4] and in experiment [5] was “inactive” in each case.

Turning to `CC(Oc1ccc(O)cc1)(P(=O)(O)O)P(=O)(O)O`, the Potency entry in experiment [1], in [2], in experiment [3], in experiment [4] and in experiment [5] was “inactive” each time.

`N#CC(=Cc1ccc(O)c(O)c1)C(=O)NCc1ccccc1`: in [1], the Potency result was “inactive”.

As to `CCC(C(=O)O)C1CCC(C)C(C(C)C(O)C(C)C(=O)C(CC)C2OC3(C=CC(O)[C@@]4(CC[C@](C)(C5CC[C@@](O)(CC)C(C)O5)O4)O3)C(C)CC2C)O1` (stereo partly specified), the Potency was 1.66 µM (active) in experiment [1]; 5.23 µM (active) in [2]; 11.8 µM (active) in experiment [3]; 11.8 µM (active) in [4]; 2.35 µM (active) in experiment [5].

Regarding `CCCc1nc(C(C)(C)O)c(C(=O)O)n1Cc1ccc(-c2ccccc2-c2nn[nH]n2)cc1`, the Potency result in experiment [1], in [2], in experiment [3], in experiment [4] and in [5] was “inactive” each time.

In the case of `Cn1cc(-c2ccc3ncc(Cc4ccc5ncccc5c4)n3n2)cn1`, the Potency entry in experiment [1], in [2], in experiment [3] and in experiment [5] was “inactive” in each case. The Potency in [4] was 0.0093 µM (active).

`O=c1[nH]c(=O)n([C@H]2C[C@@H](O)[C@@H](CO)O2)cc1F`: the Potency was 0.833 µM (active) in experiment [1] and 0.93 µM (active) in experiment [2].

As for `CCCCCCCCCCCCc1ccc(S(=O)(=O)Nc2nncs2)cc1`, the Potency entry in experiment [1], in experiment [2] and in experiment [3] was “inactive” each time.

As to `CC(=O)OC[C@@H]1O[C@@H](n2ccc(=O)[nH]c2=O)[C@H](OC(C)=O)[C@H]1OC(C)=O`, the Potency result in [1], in [2], in [3] and in [4] was “inactive” in each case.

In the case of `CON=C(C(=O)N[C@@H]1C(=O)N2C(C(=O)O)=C(Cn3ccc(=N)n3CCO)CS[C@H]12)c1csc(N)n1`, the Potency entry in experiment [1], in [2], in experiment [3], in experiment [4] and in experiment [5] was “inactive” in each case.

Turning to `CC(Cc1ccc(O)c(O)c1)(NN)C(=O)O` (stereo unspecified), the Potency result in experiment [1], in experiment [2], in [3] and in [4] was “inactive” throughout.

Take `OCCNC1CCCc2c1[nH]c1ccc(-c3ccccc3)cc21` (stereo unspecified): the Potency in experiment [1] is 20.9 µM (active); in experiment [4], 23.5 µM (active); in experiment [5] it was 23.5 µM (active). Besides, the Potency entry in experiment [2] and in [3] was “inactive” in each case.

As for `CN[C@H](CC(C)C)C(=O)N[C@H]1C(=O)N[C@@H](CC(N)=O)C(=O)N[C@@H]2C(=O)N[C@H]3C(=O)N[C@H](C(=O)N[C@H](C(=O)O)c4cc(O)cc(O)c4-c4cc3ccc4O)[C@H](O)c3ccc(c(Cl)c3)Oc3cc2cc(c3O[C@@H]2O[C@H](CO)[C@@H](O)[C@H](O)[C@@H]2O[C@H]2C[C@](C)(N)[C@H](O)[C@H](C)O2)Oc2ccc(cc2Cl)[C@H]1O`, the compound was classed as inactive in experiment [6], in experiment [7], in experiment [8] and in experiment [9]. In addition, the Potency result in experiment [1], in experiment [2], in experiment [3], in experiment [4], in experiment [5] and in experiment [10] was “inactive” throughout.

Regarding `Cc1cc(O)c2c(c1)C(=O)c1cccc(O)c1C2=O`, the Potency result in experiment [1], in experiment [2], in [3], in experiment [4] and in experiment [5] was “inactive” in each case.

For the compound `CON=C(C(=O)N[C@@H]1C(=O)N2C(C(=O)O)=C(CSC(=O)c3ccco3)CS[C@H]12)c1csc(N)n1`, the Potency result in experiment [1], in experiment [2], in [3] and in [4] was “inactive” in each case.

Consider `CCCCCCCCCCCC(CC1OC(=O)C1CCCCCC)OC(=O)C(CC(C)C)NC=O` (stereo unspecified), for which the Potency result in experiment [1], in experiment [2], in experiment [3] and in experiment [5] was “inactive” in each case. For the same compound, in experiment [4], the Potency is 9.35 µM (active).
